High-throughput results as filed in PubChem BioAssay.
Hits are enriched below; roughly 0.92% of the tested compounds scored in any of these assays.
AGP1-GFP MLPCN = modulators of AGP1-GFP expression in yeast TOR pathway, primary screen, cell-based, multiplex flow cytometry, S. cerevisiae, MLPCN library; 3 h; GFP as percent of DMSO wells; GFP response vs DMSO, % at 10 µM; actives 0.02% (n = 320,000);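 active = GFP response relative to DMSO above a set limit, near screen average plus 3 SD, cut at about 150% in these data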;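 note: median GFP channel fluorescence of the gated AGP1 strain per well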
MEP2-GFP yeast = modulators of MEP2-GFP levels in yeast, primary screen, S. cerevisiae, multiplex flow cytometry, MLPCN library; S. cerevisiae MEP2-GFP strain, 3 h; 100% = DMSO control level; GFP response vs DMSO, % at 10 µM; actives 0.51% (n = 330,000); AID 2016, 2009;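 active = GFP response versus DMSO above a set limit, roughly screen mean plus 3 SD, cut at about 180% in these data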;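 note: median GFP fluorescence of the barcode-gated MEP2-GFP cells per well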
RPL19A TOR yeast = RPL19A-GFP expression modulators in yeast, primary screen, cell-based, S. cerevisiae, multiplex flow cytometry, MLPCN | S. cerevisiae RPL19A-GFP strain, 3 h; hits give low values | percent response vs DMSO, % at 10 µM | actives 0.3% (n = 330,000) | AID 2025, 2009;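 active = percent response vs DMSO below 50%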;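 note: median channel GFP fluorescence of the barcoded RPL19A-GFP strain; lower means less RPL19A-GFP as with rapamycin TOR inhibition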
CIT2 TOR yeast = modulators of CIT2-GFP expression in yeast, primary screen, S. cerevisiae, GFP fusion, multiplex flow cytometry, MLPCN library. S. cerevisiae CIT2-GFP strain, 3 h; 100 means same as DMSO wells. GFP response vs DMSO, % at 10 µM. actives 0.065% (n = 320,000). AID 2029, 2009;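 active = GFP response relative to DMSO above a set limit, near the screen mean plus 3 SD, cut at about 150% in these data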;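 note: ratio of well median GFP fluorescence to mean of DMSO wells on the plate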
LAP4-GFP MLPCN = modulators of LAP4-GFP expression in yeast, primary screen, S. cerevisiae, multiplex flow cytometry, MLPCN library. 3 h; median GFP as percent of DMSO wells. GFP response vs DMSO, % at 10 µM. actives 0.34% (n = 320,000). AID 2023, 2009;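 active = GFP response vs DMSO above a set limit, about the screen mean plus 3 SD, cut at about 150% in these data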
LAP4-GFP pick2 = LAP4-GFP expression modulators in yeast, confirmation, cell-based, second cherry pick, flow cytometry; shares compounds with LAP4-GFP MLPCN; S. cerevisiae LAP4-GFP strain, 3 h; GFP response vs DMSO, % at 10 µM; actives 20% (n = 590);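 active = GFP signal as percent of the solvent control above about 150%, meaning raised reporter expression, limit read from the data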
MEP2 cherry2 = modulators of MEP2-GFP levels in yeast, confirmation, S. cerevisiae, flow cytometry GFP, second cherry picks | GFP response vs DMSO, % at 10 µM | S. cerevisiae MEP2-GFP strain, 3 h | actives 10% (n = 590) | shares compounds with LAP4-GFP MLPCN;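 active = GFP signal above 150% of the solvent control wells, that is a rise of more than half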;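 note: median channel GFP fluorescence of all gated yeast cells per well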
RPL19A GFP CP2 = RPL19A-GFP modulators in TOR pathway yeast, confirmation, cell-based, S. cerevisiae, flow cytometry, second cherry pick. GFP response vs DMSO, % at 10 µM. shares compounds with LAP4-GFP MLPCN. S. cerevisiae RPL19A-GFP strain, 3 h; hits give low values; 100% means same as DMSO wells. actives 3% (n = 590);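 active = under 65% GFP response relative to DMSO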;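 note: median GFP channel fluorescence per well over the all cells gate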
CIT2 GFP CP2 = modulators of CIT2-GFP expression in yeast, confirmation, flow cytometry, second cherry pick, single plex; AID 2624, 2010; GFP response vs DMSO, % at 10 µM; shares compounds with LAP4-GFP MLPCN; actives 8% (n = 590); S. cerevisiae CIT2-GFP strain, 3 h; DMSO control wells read 100%;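 active = GFP response vs DMSO above about 150%, limit read from the data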;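 note: median green fluorescence per well over all gated yeast cells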
AGP1 GFP CP2 = AGP1-GFP expression modulators, hit retest, confirmation, cell-based, flow cytometry, S. cerevisiae, cherry pick set 2 | percent response vs DMSO, % at 10 µM | shares compounds with LAP4-GFP MLPCN | 590 tested, under 10 active | S. cerevisiae AGP1-GFP strain, 3 h | AID 2643, 2010;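 active = over 150 percent of DMSO response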;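 note: median GFP channel fluorescence over all cells without mother daughter split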
s288c autofluor = compound autofluorescence in yeast s288c, dose response, artefact control for yeast TOR pathway GFP screen, s288c strain; shares compounds with LAP4-GFP MLPCN; S. cerevisiae s288c, 520 nm autofluorescence, flow cytometry, 3 h; hits give high values; zero means same as solvent-only cells; 610 tested, under 10 active; AID 2757, 2010; fluorescence change (kMESF span) at 33 µM;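 active = fluorescence span over the dose series, or activity score, above about 33, limit read from the data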
Yeast autofl DR = autofluorescence of compounds in yeast s288c, dose response, artefact control for yeast TOR pathway GFP screen, primary hits, KU SAR, s288c parental | S. cerevisiae s288c parental, compound autofluorescence, flow cytometry, 3 h | shares compounds with LAP4-GFP MLPCN | 110 tested, under 10 active | AID 488829, 2010 | fluorescence change (span) at 33 µM;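 active = fluorescence change span, or the activity score built from it, above 25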
TORC1 bypass = wild-type yeast growth inhibition sparing TORC1 bypass cells, mechanism study for yeast TOR pathway GFP screen, BY4741 wild type, TORC1 bypass strain. shares compounds with LAP4-GFP MLPCN. S. cerevisiae BY4741 spot growth rating, 48-72 h; hits give low values. growth rating (0-3) at 30 µM. 120 tested, under 10 active. AID 504456, 2011;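 active = growth rating at most 1 for wild type yeast while the TORC1 bypass strain still grows fully, rated 3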
Of the large screens only hits and unclear results are named; the others gave an inactive call (follow-up assays come after a bar, where shown).

O=C1ON=C(c2ccccc2)/C1=C/c1ccc(O)cc1	none
COc1cc(CNC(=O)CCCCCCC(C)C)ccc1O	LAP4-GFP MLPCN 158 | LAP4-GFP pick2 160 | MEP2 cherry2 211 | RPL19A GFP CP2 inactive | CIT2 GFP CP2 188 | AGP1 GFP CP2 inactive | s288c autofluor inactive
O=C1Nc2ccccc2/C1=C/c1cnc(-c2ccccc2)[nH]1	MEP2-GFP yeast 184, CIT2 TOR yeast 161, LAP4-GFP MLPCN 169 | LAP4-GFP pick2 inactive | MEP2 cherry2 inactive | RPL19A GFP CP2 inactive | CIT2 GFP CP2 inactive | AGP1 GFP CP2 inactive
Clc1cc(Cl)cc(Nc2cc(Oc3cccc(Cl)c3)nc(NCc3ccccc3)n2)c1	none (no result: AGP1-GFP MLPCN, MEP2-GFP yeast, RPL19A TOR yeast, CIT2 TOR yeast, LAP4-GFP MLPCN) | Yeast autofl DR inactive | TORC1 bypass inactive
CCC(C)Nc1nc(N)c([N+](=O)[O-])c(Nc2cccc(F)c2)n1 (stereo unspecified)	none (no result: AGP1-GFP MLPCN, MEP2-GFP yeast, RPL19A TOR yeast, CIT2 TOR yeast, LAP4-GFP MLPCN) | Yeast autofl DR inactive | TORC1 bypass inactive
CCOC(=O)N1CCN(C(=O)c2ccc(S(=O)(=O)Nc3ccccc3)cc2)CC1	CIT2 TOR yeast 172 | LAP4-GFP pick2 inactive | MEP2 cherry2 inactive | RPL19A GFP CP2 inactive | CIT2 GFP CP2 inactive | AGP1 GFP CP2 inactive
Cc1ccc(/C(O)=C2\C(=O)C(=O)N(C)C2c2ccc(F)cc2)cc1 (stereo unspecified)	none
O=C(NNC(=O)c1ccccc1O)c1ccc(Cl)c(S(=O)(=O)N2CCCCC2)c1	none
CCOC(=O)CSC1=NC(=O)/C(=C/c2ccc(Br)cc2)S1	LAP4-GFP MLPCN 216 | s288c autofluor inactive
c1ccc(-c2n[nH]c(-c3ccccn3)n2)cc1	none
COc1cccc(OC)c1C(=O)NC(=S)NNC(=O)[C@H]1C[C@@H]1c1ccccc1	none
Cc1ccc(S(=O)(=O)N2CCN(CCc3ccccc3)CC2)c(C)c1	none
Cc1ccnc2nc(C(=O)Nc3nc4ccccc4s3)nn12	none
